# Measurements reported in PubChem BioAssay (EPA / NIEHS).
# Calls of active or inactive are those of the source. Rule for the calls: active = hit-call score of the fitted dose curve at least 0.9, where 1 is the maximum; inactive = score below 0.9.
# Legend:
# Settings in all cases: mRNA level, 48 h; actives raise or lower the signal
# [1] = read-out: Ezrin (EZR), EZR (gene 7430); test: LTEA_HepaRG_EZR: Life Technologies and Expression Analysis (LTEA) Assay for Ezrin (EZR) using HepaRG (AID 2283491)
# In short: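 EZR transcript levels came from Fluidigm qRT-PCR and were normalized to three housekeeping genes after 48 h chemical exposure of HepaRG cells. Dosing used an 8-point half-log series with a 100 uM top concentration in 0.5% DMSO, tested in duplicate; both directions were fitted versus vehicle.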
# [2] = read-out: Cytochrome P450 3A7 (Homo sapiens) (UniProt P24462); test: LTEA_HepaRG_CYP3A7: Life Technologies and Expression Analysis (LTEA) Assay for CYP3A7 using HepaRG (AID 2283492)
# In short: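 qRT-PCR of CYP3A7 in HepaRG lysates after 48 h treatment; concentration-response (8 points, max 100 uM) analysed bidirectionally relative to 0.5% DMSO controls.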
# [3] = read-out: CYP3A5 (gene 1577); test: LTEA_HepaRG_CYP3A5: Life Technologies and Expression Analysis (LTEA) Assay for CYP3A5 using HepaRG (AID 2283493)
# In short: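 mRNA levels were quantified by qRT-PCR on Fluidigm arrays and normalized to three housekeeping genes. Differentiated HepaRG cells received 48 h exposure (top 100 uM, half-log steps, 0.5% DMSO vehicle, duplicate); bidirectional fitting versus DMSO.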
# [4] = read-out: Cytochrome P450 4A22 (Homo sapiens) (UniProt Q5TCH4); test: LTEA_HepaRG_CYP4A22: Life Technologies and Expression Analysis (LTEA) Assay for Cytochrome P450 4A22 (CYP4A22) using HepaRG (AID 2283495)
# In short: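 Concentration-response (8 points, max 100 uM, 0.5% DMSO) in human HepaRG liver cells after 48 h exposure. CYP4A22 mRNA by TaqMan qRT-PCR with housekeeping-gene normalization.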
# [5] = read-out: Cytochrome P450 7A1 (Homo sapiens) (UniProt P22680); test: LTEA_HepaRG_CYP7A1: Life Technologies and Expression Analysis (LTEA) Assay for Cytochrome P450 7A1 (CYP7A1) using HepaRG (AID 2283496)
# In short: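 HepaRG, 48 h exposure, 8-pt half-log series from 100 uM, 0.5% DMSO vehicle, duplicates. Readout: TaqMan qRT-PCR mRNA vs three housekeeping genes; bidirectional curve fit against DMSO baseline.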
# [6] = read-out: Glutathione S-Transferase (GSTA2), GSTA2 (gene 2939); test: LTEA_HepaRG_GSTA2: Life Technologies and Expression Analysis (LTEA) Assay for Glutathione S-Transferase (GSTA2) using HepaRG (AID 2283497)
# In short: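 Oxidative-stress marker GSTA2 is quantified by TaqMan qRT-PCR in HepaRG cultures treated 48 h across an eight-point range to 100 uM. Expression is normalized to endogenous controls and compared with 0.5% DMSO vehicle.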
# [7] = read-out: Glutamate-cysteine ligase catalytic (GCLC), GCLC (gene 2729); test: LTEA_HepaRG_GCLC: Life Technologies and Expression Analysis (LTEA) Assay for Glutamate-cysteine ligase catalytic (GCLC) using HepaRG (AID 2283498)
# In short: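 Oxidative-stress marker GCLC is measured as mRNA change in human HepaRG liver cells after 48 h chemical treatment in 0.5% DMSO, eight concentrations from 100 uM. Activity is fitted bidirectionally against vehicle.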
# [8] = read-out: growth arrest and DNA damage 45 (GADD45G), GADD45G (gene 10912); test: LTEA_HepaRG_GADD45G: Life Technologies and Expression Analysis (LTEA) Assay for growth arrest and DNA damage 45 (GADD45G) using HepaRG (AID 2283499)
# In short: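 Concentration-response in HepaRG: 48 h dosing, 0.5% DMSO, highest level 100 uM. GADD45G expression by qRT-PCR, normalised to endogenous controls; bidirectional fit to DMSO.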
# [9] = read-out: Glutamate-cysteine ligase regulatory (GCLM), GCLM (gene 2730); test: LTEA_HepaRG_GCLM: Life Technologies and Expression Analysis (LTEA) Assay for Glutamate-cysteine ligase regulatory (GCLM) using HepaRG (AID 2283500)
# In short: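 GCLM expression quantified by qRT-PCR, normalized to three housekeeping genes, after 48 h chemical treatment of HepaRG cells in duplicate at 8 concentrations (top 100 uM, half-log steps, 0.5% DMSO). Changes fitted both directions against vehicle.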
# [10] = read-out: Glutathione S-transferase M3 (GSTM3), GSTM3 (gene 2947); test: LTEA_HepaRG_GSTM3: Life Technologies and Expression Analysis (LTEA) Assay for Glutathione S-transferase M3 (GSTM3) using HepaRG (AID 2283501)
# In short: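 Expression of GSTM3 is determined by qRT-PCR in human liver HepaRG cells treated 48 h with an 8-point half-log range from 100 uM in 0.5% DMSO.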
# [11] = read-out: Heat shock 70 kDa protein 1 (HSPA1A), gene 3303; test: LTEA_HepaRG_HSPA1A: Life Technologies and Expression Analysis (LTEA) Assay for Heat shock 70 kDa protein 1 (HSPA1A) using HepaRG (AID 2283502)
# In short: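 HSPA1A expression measured by qRT-PCR with ACTB/GAPDH/POLR2A normalization; curves fitted in both directions relative to DMSO vehicle. Exposure: 48 h in HepaRG cells, duplicate 8-point half-log series from 100 uM, 0.5% DMSO, serum-free induction medium.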
# [12] = read-out: Hypoxia-inducible factor 1-alpha (Homo sapiens) (UniProt Q16665); test: LTEA_HepaRG_HIF1A: Life Technologies and Expression Analysis (LTEA) Assay for Hypoxia-inducible factor 1 (HIF1A) Trancription factor using HepaRG (AID 2283503)
# In short: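 HIF1A transcript level read by qRT-PCR (ACTB, GAPDH, POLR2A normalization) after 48 h chemical exposure of HepaRG cultures. Eight half-log concentrations, top 100 uM, 0.5% DMSO vehicle, duplicates; bidirectional curve fit against DMSO baseline.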
# [13] = read-out: 3-Hydroxy-3-Methylglutaryl-CoA Synthase 2 (HMGCS2), HMGCS2 (gene 3158); test: LTEA_HepaRG_HMGCS2: Life Technologies and Expression Analysis (LTEA) Assay for 3-Hydroxy-3-Methylglutaryl-CoA Synthase 2 (HMGCS2) using HepaRG (AID 2283504)
# In short: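 This steatosis marker was read as HMGCS2 mRNA change in HepaRG cells treated 48 h with up to 100 uM chemical. Normalisation used housekeeping genes; activity in either direction was fitted relative to 0.5% DMSO vehicle.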
# [14] = read-out: HGF (gene 3082); test: LTEA_HepaRG_HGF: Life Technologies and Expression Analysis (LTEA) Assay for Hepatocyte Growth Facto (HGF) using HepaRG (AID 2283505)
# In short: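 Using HepaRG monolayers kept in 0.5% DMSO, chemicals were tested in duplicate over eight half-log concentrations from 100 uM for 48 h. Endpoint: HGF mRNA change relative to DMSO, normalized to ACTB/GAPDH/POLR2A.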
# [15] = read-out: Insulin Like Growth Factor 1 (IGF1), IGF1 (gene 3479); test: LTEA_HepaRG_IGF1: Life Technologies and Expression Analysis (LTEA) Assay for Insulin Like Growth Factor 1 (IGF1) using HepaRG (AID 2283506)
# In short: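 Expression measured by TaqMan qRT-PCR on a Fluidigm array, with three housekeeping genes for normalisation, after 48 h treatment of HepaRG cells. Top concentration 100 uM with half-log steps, 0.5% DMSO vehicle, bidirectional fit.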
# [16] = read-out: Intercellular Adhesion Molecule 1 (ICAM1), ICAM1 (gene 3383); test: LTEA_HepaRG_ICAM1: Life Technologies and Expression Analysis (LTEA) Assay for Intercellular Adhesion Molecule 1 (ICAM1) using HepaRG (AID 2283507)
# In short: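 Using the human liver line HepaRG, compounds are tested in duplicate over 48 h at concentrations up to 100 uM. Expression is determined by TaqMan qRT-PCR, normalized to endogenous controls, and analysed relative to 0.5% DMSO vehicle.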
# [17] = read-out: Insulin-like growth factor-binding protein 1 (IGFBP1), IGFBP1 (gene 3484); test: LTEA_HepaRG_IGFBP1: Life Technologies and Expression Analysis (LTEA) Assay for Insulin-like growth factor-binding protein 1 (IGFBP1) using HepaRG (AID 2283508)
# In short: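 HepaRG, 48 h, 8 conc. (max 100 uM, half-log), duplicates, 0.5% DMSO. Readout: TaqMan qRT-PCR, ACTB/GAPDH/POLR2A normalisation. Fit: bidirectional vs DMSO.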
# [18] = read-out: Interleukin 6 (IL6), IL6 (gene 3569); test: LTEA_HepaRG_IL6: Life Technologies and Expression Analysis (LTEA) Assay for Interleukin 6 (IL6) using HepaRG (AID 2283509)
# In short: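 Changes in IL6 mRNA, up or down relative to 0.5% DMSO controls, were derived from concentration-response curves in human HepaRG cells treated for 48 h at up to 100 uM, with ACTB, GAPDH and POLR2A as normalizers.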
# [19] = read-out: Interleukin 6 Receptor (IL6R), IL6R (gene 3570); test: LTEA_HepaRG_IL6R: Life Technologies and Expression Analysis (LTEA) Assay for Interleukin 6 Receptor (IL6R) using HepaRG (AID 2283510)
# In short: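 IL6R transcript level by qRT-PCR after 48 h chemical exposure (8-point, half-log, max 100 uM, 0.5% DMSO vehicle) of HepaRG cells in serum-free induction medium. Normalized to three housekeeping genes; curves fitted in both directions relative to DMSO.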
# Sequence of Cytochrome P450 3A7 (Homo sapiens) (P24462 whole entry, looked up): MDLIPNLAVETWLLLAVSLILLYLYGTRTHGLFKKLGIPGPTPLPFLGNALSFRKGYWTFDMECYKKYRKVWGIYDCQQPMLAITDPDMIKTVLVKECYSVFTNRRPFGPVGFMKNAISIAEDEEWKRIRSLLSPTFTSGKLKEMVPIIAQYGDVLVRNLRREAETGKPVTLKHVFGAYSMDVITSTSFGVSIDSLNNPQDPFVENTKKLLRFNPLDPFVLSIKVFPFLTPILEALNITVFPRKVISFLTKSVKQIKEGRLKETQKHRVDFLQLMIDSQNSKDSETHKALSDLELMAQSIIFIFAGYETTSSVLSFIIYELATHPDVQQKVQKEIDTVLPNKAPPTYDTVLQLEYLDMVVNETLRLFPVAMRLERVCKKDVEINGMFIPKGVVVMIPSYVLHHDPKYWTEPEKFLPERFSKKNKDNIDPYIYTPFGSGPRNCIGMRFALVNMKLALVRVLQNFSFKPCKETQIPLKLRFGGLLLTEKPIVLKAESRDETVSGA
# Sequence of Hypoxia-inducible factor 1-alpha (Homo sapiens) (Q16665 whole entry, looked up): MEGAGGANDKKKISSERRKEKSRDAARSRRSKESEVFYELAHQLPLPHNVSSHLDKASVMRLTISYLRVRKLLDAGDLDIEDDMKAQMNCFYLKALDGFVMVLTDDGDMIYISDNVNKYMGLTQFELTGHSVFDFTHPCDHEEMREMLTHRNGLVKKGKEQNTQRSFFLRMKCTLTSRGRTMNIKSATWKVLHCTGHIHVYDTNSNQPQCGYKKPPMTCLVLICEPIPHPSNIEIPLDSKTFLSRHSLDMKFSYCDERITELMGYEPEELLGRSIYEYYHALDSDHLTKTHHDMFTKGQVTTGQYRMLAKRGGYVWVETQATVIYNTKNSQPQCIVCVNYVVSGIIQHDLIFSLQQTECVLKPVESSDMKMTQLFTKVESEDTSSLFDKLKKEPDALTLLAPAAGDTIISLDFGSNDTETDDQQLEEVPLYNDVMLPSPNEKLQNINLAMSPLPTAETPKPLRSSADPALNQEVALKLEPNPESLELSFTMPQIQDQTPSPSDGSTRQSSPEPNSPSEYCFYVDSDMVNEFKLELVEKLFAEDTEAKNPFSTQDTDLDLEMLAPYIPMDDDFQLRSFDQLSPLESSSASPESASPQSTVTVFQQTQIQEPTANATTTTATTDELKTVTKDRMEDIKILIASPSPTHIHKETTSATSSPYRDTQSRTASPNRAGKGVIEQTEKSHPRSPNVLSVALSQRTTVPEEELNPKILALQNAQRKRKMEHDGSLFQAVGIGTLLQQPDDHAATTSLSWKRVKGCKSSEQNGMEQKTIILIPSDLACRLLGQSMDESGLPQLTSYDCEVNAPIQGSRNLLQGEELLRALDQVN
compound,measurement,setting,value
CCOP(=S)(OCC)SCSCC,outcome,[1],inactive
same,outcome,[2],inactive
same,outcome,[3],inactive
same,outcome,[4],inactive
same,outcome,[5],inactive
same,outcome,[6],inactive
same,outcome,[7],inactive
same,outcome,[8],inactive
same,outcome,[9],inactive
same,outcome,[10],inactive
same,outcome,[11],inactive
same,outcome,[12],inactive
same,outcome,[13],inactive
same,outcome,[14],inactive
same,outcome,[15],inactive
same,outcome,[16],inactive
same,outcome,[17],inactive
same,outcome,[18],inactive
same,outcome,[19],inactive
O=P(Oc1ccccc1)(Oc1ccccc1)Oc1ccccc1,outcome,[1],inactive
same,AC50,[2],12.6 µM (active)
same,outcome,[4],inactive
same,outcome,[5],inactive
same,outcome,[6],inactive
same,AC50,[7],74.9 µM (active)
same,AC50,[8],50 µM (active)
same,AC50,[9],50 µM (active)
same,outcome,[10],inactive
same,outcome,[11],inactive
same,outcome,[14],inactive
same,AC50,[15],4.15 µM (active)
same,outcome,[16],inactive
same,AC50,[17],37.8 µM (active)
same,outcome,[18],inactive
same,outcome,[19],inactive
CCC(C)(C)c1ccc(O)cc1,outcome,[1],inactive
same,outcome,[2],inactive
same,outcome,[3],inactive
same,outcome,[4],inactive
same,outcome,[5],inactive
same,outcome,[6],inactive
same,outcome,[7],inactive
same,outcome,[8],inactive
same,outcome,[9],inactive
same,outcome,[10],inactive
same,outcome,[11],inactive
same,outcome,[12],inactive
same,outcome,[13],inactive
same,outcome,[14],inactive
same,outcome,[15],inactive
same,outcome,[16],inactive
same,outcome,[17],inactive
same,outcome,[18],inactive
same,outcome,[19],inactive
O=C(O)C1C(C(=O)O)C2(Cl)C(Cl)=C(Cl)C1(Cl)C2(Cl)Cl (stereo unspecified),outcome,[1],inactive
same,outcome,[2],inactive
same,outcome,[3],inactive
same,outcome,[4],inactive
same,outcome,[5],inactive
same,outcome,[6],inactive
same,AC50,[7],50 µM (active)
same,outcome,[8],inactive
same,outcome,[9],inactive
same,outcome,[10],inactive
same,outcome,[11],inactive
same,outcome,[13],inactive
same,outcome,[14],inactive
same,outcome,[15],inactive
same,outcome,[16],inactive
same,outcome,[17],inactive
same,outcome,[18],inactive
same,outcome,[19],inactive
CN(C)C(=O)Cl,outcome,[1],inactive
same,outcome,[2],inactive
same,outcome,[3],inactive
same,outcome,[4],inactive
same,outcome,[5],inactive
same,outcome,[6],inactive
same,outcome,[7],inactive
same,outcome,[8],inactive
same,outcome,[9],inactive
same,outcome,[10],inactive
same,outcome,[11],inactive
same,outcome,[12],inactive
same,outcome,[13],inactive
same,outcome,[14],inactive
same,outcome,[15],inactive
same,outcome,[16],inactive
same,outcome,[17],inactive
same,outcome,[18],inactive
same,outcome,[19],inactive
